From PubChem BioAssay (Tox21)
Several values for one entry are separate records, joined by “and”; a condition that tells them apart may be missing. Identical values can stand only once. Results filed as inconclusive are left out. Where a structure was tested more than once in an assay, its records may differ in their call. Activity calls are given as the source filed them. Unless noted, calls come from the whole dose curve; as a rule, active = well fitted curve in the direction sought with a large enough effect in the repeat runs; inconclusive = weak or mixed curves; inactive = no such curve, though single readings can be large; an effect the other way counts as inactive or inconclusive.

Legend:
[1] = qHTS assay for small molecule agonists of the p53 signaling pathway (AID 651631; calls by dose curve; note: nearly all actives have a fitted effect of over 15% in size)
How it was run: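 Quantitative high-throughput format: 4,000 p53RE-bla HCT-116 cells/well, 5 h pre-incubation, 16 h compound exposure at 37 °C, 2 h room-temperature substrate step, fluorescence intensity measured.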

[2] = qHTS assay for small molecules that induce genotoxicity in human embryonic kidney cells expressing luciferase-tagged ATAD5 (AID 651632); note: nearly all actives have a fitted effect of over 15% in size; note: potency is the fitted concentration of half-maximal effect
How it was run: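 DMSO vehicle served as the control. HEK293T reporter cells, 16 hr at 37C, then 30 min Amplite at room temperature; ATAD5 induction is measured as luciferase activity.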

[3] = qHTS assay for small molecule agonists of the p53 signaling pathway - cell viability (AID 651633; calls by dose curve; note: nearly all actives have a fitted effect of over 30% in size; note: potency is the fitted concentration of half-maximal effect)
How it was run: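 p53RE-bla cells were treated with compound for 16 hours at 37 C. Cytotoxicity was then measured as CellTiter-Glo luminescence after 30 min at room temperature.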

[4] = qHTS assay for small molecules that induce genotoxicity in human embryonic kidney cells expressing luciferase-tagged ATAD5 - cell viability (AID 651634; calls by dose curve; note: nearly all actives have a fitted effect of over 25% in size; note: potency is the fitted concentration of half-maximal effect)
How it was run: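 Here HEK293T cells with the ATAD5 luciferase reporter are incubated with test compounds for 15.5 hr, and cytotoxicity is then gauged by measuring protease activity in live cells using fluorescence.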

[5] = qHTS assay to test for compound auto fluorescence at 590 nm (red) in HepG2 cells (AID 720674)
How it was run: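 Fluorescence at 590 nm emission following 540 nm excitation was recorded from HepG2 wells one hour after compound transfer, with DMSO-only wells as vehicle and Rose Bengal sodium equivalency as the scale.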

[6] = qHTS assay to test for compound auto fluorescence at 535 nm (green) in HepG2 cells (AID 720675)
[7] = qHTS assay to test for compound auto fluorescence at 460 nm (blue) in HEK293 cells (AID 720678)
How it was run: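 After cell attachment (4-5 hr, 37C), compounds were pinned onto HEK293 monolayers in 10% dialyzed FBS medium. The blue channel (405/460 nm) was read following overnight culture. Equivalency was calculated against triamterene.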

[8] = qHTS assay to test for compound auto fluorescence at 590 nm (red) in HEK293 cells (AID 720679)
How it was run: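 Plates of HEK293 cells (10% dialyzed FBS) are treated with 23 nL compound or DMSO vehicle after a 4-5 hr attachment period, incubated overnight at 37C, and read for red fluorescence at 540/590nm.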

[9] = qHTS assay for small molecule disruptors of the mitochondrial membrane potential (AID 720635); note: potency is the fitted concentration of half-maximal effect
How it was run: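 HepG2 cells exposed to compound 1 hr at 37C, then Mito-MPS dye 30 min. Ratio read of aggregate (540/590 nm) versus monomer (490/535 nm) fluorescence.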

[10] = qHTS assay for small molecule disruptors of the mitochondrial membrane potential - cell viability (AID 720634; calls by dose curve; note: nearly all actives have a fitted effect of over 20% in size; note: potency is the fitted concentration of half-maximal effect)
How it was run: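 Viability of HepG2 cells is scored from ATP content by luminescence; cells are exposed to compound for 1 hr at 37 C and 5% CO2, then dosed with m-MPI dye before the CellTiter-Glo reagent.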

Measured: Potency

O=C(Cl)OCCOCCOC(=O)Cl
inactive: [1] | [2] | [3] | [4] | [5] | [6] | [7]

CCCSP(=S)(OCC)Oc1ccc(SC)cc1 (stereo not drawn)
inactive: [1] | [2] | [3] | [4] | [5] | [6] | [7] | [8]

N#CC(C#N)=Cc1ccc(O)c(O)c1
active: [9] 11.9 µM
inactive: [1] | [2] | [3] | [4] | [5] | [6] | [7] | [8]

NCCc1cc(O)c(O)cc1O
inactive: [2] | [3] | [4] | [10] | [9] | [5] | [6] | [7] | [8]

CCc1cnc(C2=NC(C)(C(C)C)C(=O)N2)c(C(=O)O)c1 (stereo not drawn)
inactive: [2] | [3] | [4] | [10] | [9] | [5] | [6] | [7] | [8]

CCCCCCCCCCCC[N+](C)(C)CCOc1ccccc1
active: [3] 29.8 µM and 21.7 µM | [4] 29.8 µM and 61.1 µM | [9] 26.6 µM and 30.6 µM
inactive: [2] | [5] | [6] | [7] | [8]
inactive and 68.6 µM (active): [10]

C[N+]1(CCC(C(N)=O)(c2ccccc2)c2ccccc2)CCCCC1
inactive: [2] | [3] | [4] | [10] | [9] | [5] | [6] | [7] | [8]

Cc1nc(N(C)C)nc(OC(=O)N(C)C)c1C
inactive: [2] | [3] | [4] | [10] | [9] | [5] | [8]

CCC1(CC)C(=O)NC(=O)NC1=O
inactive: [2] | [3] | [4] | [10] | [5] | [6] | [8]

C=CC(=O)OCC
inactive: [2] | [3] | [4] | [10] | [5] | [6] | [7]

CN(C)c1ccc(N=O)cc1
inactive: [5] | [6] | [7]
active: [2] 21.8 µM and 68.6 µM | [3] 21.8 µM | [4] 61.3 µM and 54.5 µM | [10] 17.3 µM and 48.6 µM
